Test results from PubChem BioAssay (EPA / NIEHS).
Records with an inconclusive call do not appear. Calls of active or inactive are those of the source. How the source made its calls, unless noted: active means hit-call score of the fitted dose curve at least 0.9, where 1 is the maximum; inactive means score below 0.9.

Columns and labels:
[1] = target: Glucocorticoid receptor (Homo sapiens) (UniProt P04150); experiment: ATG_GR_TRANS: Attagene TRANS-FACTORIAL HepG2 Assay for human Glucocorticoid Receptor (GR) (AID 2282978; active means hit-call score of the fitted dose curve at least 0.9, where 1 is the maximum;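 further: activators score as hits since higher reporter transcript over DMSO is fitted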); details: HepG2 Attagene TRANS GR reporter, mRNA transcription
Glucocorticoid receptor (Homo sapiens), sequence (P04150 whole entry, looked up, the tested form may be a part): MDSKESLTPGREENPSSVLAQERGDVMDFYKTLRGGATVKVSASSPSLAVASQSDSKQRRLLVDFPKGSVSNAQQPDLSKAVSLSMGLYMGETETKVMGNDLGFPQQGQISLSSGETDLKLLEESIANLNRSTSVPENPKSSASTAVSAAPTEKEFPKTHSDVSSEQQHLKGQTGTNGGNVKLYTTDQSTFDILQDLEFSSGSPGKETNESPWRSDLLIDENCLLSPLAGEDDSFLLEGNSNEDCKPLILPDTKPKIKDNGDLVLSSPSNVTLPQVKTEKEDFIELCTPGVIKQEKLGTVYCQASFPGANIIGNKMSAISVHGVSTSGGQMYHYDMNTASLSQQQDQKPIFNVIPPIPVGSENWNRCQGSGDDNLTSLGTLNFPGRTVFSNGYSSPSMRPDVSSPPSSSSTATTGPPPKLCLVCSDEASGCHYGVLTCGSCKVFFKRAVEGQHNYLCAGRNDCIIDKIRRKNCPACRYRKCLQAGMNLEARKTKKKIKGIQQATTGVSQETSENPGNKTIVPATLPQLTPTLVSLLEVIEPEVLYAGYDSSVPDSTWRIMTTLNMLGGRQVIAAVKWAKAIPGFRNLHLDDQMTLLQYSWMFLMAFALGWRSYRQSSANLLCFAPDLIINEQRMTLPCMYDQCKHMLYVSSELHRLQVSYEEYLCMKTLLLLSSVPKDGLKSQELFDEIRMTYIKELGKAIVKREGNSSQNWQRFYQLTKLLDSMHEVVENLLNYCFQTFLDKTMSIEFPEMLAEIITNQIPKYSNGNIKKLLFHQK
Method in brief: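 Exogenous NR-GAL4 fusion activity was assessed through induced GAL4-UAS reporter transcripts in transfected human HepG2 cells, quantified after 24 h by RT-PCR and fluorescent capillary electrophoresis with DMSO as baseline.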

[2] = target: Oxysterols receptor LXR-beta (Homo sapiens) (UniProt P55055); experiment: ATG_LXRb_TRANS: Attagene TRANS-FACTORIAL HepG2 Assay for human Liver X Receptor beta (LXRb) (AID 2282981; active means hit-call score of the fitted dose curve at least 0.9, where 1 is the maximum); details: HepG2 Attagene TRANS GAL4-LXRb reporter, mRNA
Oxysterols receptor LXR-beta (Homo sapiens), sequence (P55055 whole entry, looked up, the tested form may be a part): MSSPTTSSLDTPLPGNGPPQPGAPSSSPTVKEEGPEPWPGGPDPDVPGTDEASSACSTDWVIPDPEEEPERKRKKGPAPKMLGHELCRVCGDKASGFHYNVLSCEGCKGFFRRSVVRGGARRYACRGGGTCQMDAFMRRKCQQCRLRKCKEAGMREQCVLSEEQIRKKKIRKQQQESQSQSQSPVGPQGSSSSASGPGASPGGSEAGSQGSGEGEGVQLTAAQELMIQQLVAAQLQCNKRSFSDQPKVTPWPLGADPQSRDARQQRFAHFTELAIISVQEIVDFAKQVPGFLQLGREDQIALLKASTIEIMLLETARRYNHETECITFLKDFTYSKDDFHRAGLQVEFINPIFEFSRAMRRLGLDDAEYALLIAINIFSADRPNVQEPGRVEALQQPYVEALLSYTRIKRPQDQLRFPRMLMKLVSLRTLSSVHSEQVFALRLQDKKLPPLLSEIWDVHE
Method in brief: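 HepG2 cells transiently transfected with multiple reporter transcription units carrying chimeric NR-Gal4 proteins acting on GAL4-UAS reporters; compound exposure 24 h. Reporter mRNA quantified by RT-PCR, 6-FAM labelling, HpaI digestion and capillary electrophoresis; gain of signal versus DMSO.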

[3] = ATG_M_06_TRANS: Attagene TRANS-FACTORIAL HepG2 Assay for M06 Transcription Factor (Internal Marker) (AID 2282983; active means hit-call score of the fitted dose curve at least 0.9, where 1 is the maximum;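 further: reporter transcript level by RT-PCR then capillary electrophoresis fluorescence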); details: HepG2 Attagene TRANS M06 internal marker reporter
Method in brief: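 HepG2 cells transiently transfected with GAL4-UAS multiple reporter units, dosed 24 h. Reporter RNA reverse-transcribed, PCR-amplified, 6-FAM-labeled, HpaI-digested and quantified by capillary electrophoresis; this internal-marker signal fitted upward relative to DMSO.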

[4] = ATG_M_32_TRANS: Attagene TRANS-FACTORIAL HepG2 Assay for M32 Transcription Factor (Internal Marker) (AID 2282984; active means hit-call score of the fitted dose curve at least 0.9, where 1 is the maximum;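 further: transcript level of a background control reporter unit measured by RT-PCR and capillary electrophoresis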); details: HepG2 Attagene TRANS M32 internal marker reporter
Method in brief: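 HepG2 cells transiently transfected with multiple GAL4-UAS reporter transcription units, dosed for 24 hours; reporter mRNA quantified by RT-PCR, 6-FAM primer extension, HpaI digestion and capillary electrophoresis. Gain-of-signal fitted versus DMSO baseline; internal background-control marker.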

[5] = target: Nuclear receptor subfamily 4 group A member 2 (Homo sapiens) (UniProt P43354); experiment: ATG_NURR1_TRANS: Attagene TRANS-FACTORIAL HepG2 Assay for human Nuclear Receptor Related Protein 1 (NURR1) (AID 2282985; active means hit-call score of the fitted dose curve at least 0.9, where 1 is the maximum); details: HepG2 Attagene TRANS reporter, mRNA readout
Nuclear receptor subfamily 4 group A member 2 (Homo sapiens), sequence (P43354 whole entry, looked up, the tested form may be a part): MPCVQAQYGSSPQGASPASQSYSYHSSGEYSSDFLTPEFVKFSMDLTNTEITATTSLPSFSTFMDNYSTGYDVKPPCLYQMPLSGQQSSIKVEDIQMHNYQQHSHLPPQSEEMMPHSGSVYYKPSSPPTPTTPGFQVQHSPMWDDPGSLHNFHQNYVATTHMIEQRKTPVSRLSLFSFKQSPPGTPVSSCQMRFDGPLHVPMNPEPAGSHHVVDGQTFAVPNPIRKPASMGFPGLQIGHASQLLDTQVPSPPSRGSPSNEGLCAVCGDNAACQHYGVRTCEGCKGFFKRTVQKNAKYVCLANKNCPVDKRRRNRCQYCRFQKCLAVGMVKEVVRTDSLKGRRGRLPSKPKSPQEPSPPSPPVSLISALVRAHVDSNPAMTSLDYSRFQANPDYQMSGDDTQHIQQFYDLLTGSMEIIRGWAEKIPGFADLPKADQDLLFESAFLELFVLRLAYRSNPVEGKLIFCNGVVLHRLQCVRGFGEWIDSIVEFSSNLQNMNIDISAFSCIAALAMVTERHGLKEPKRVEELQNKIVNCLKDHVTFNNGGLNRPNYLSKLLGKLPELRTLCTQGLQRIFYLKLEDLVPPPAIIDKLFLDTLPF
Method in brief: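 HepG2 cells transiently transfected with GAL4-UAS reporter units and chimeric NR-Gal4 constructs; chemical exposure 24 h. Reporter mRNA quantified by RT-PCR, fluorescent labelling and capillary electrophoresis; gain of signal fitted relative to DMSO baseline.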

[6] = target: Transcriptional activator Myb (Homo sapiens) (UniProt P10242); experiment: ATG_Myb_CIS: Attagene CIS-FACTORIAL HepG2 Assay for human Myeloblastosis (Myb) Proto-Oncogene Transcription Factor (AID 2282986); details: HepG2 Attagene CIS-FACTORIAL Myb reporter transcription; actives raise or lower the signal
Transcriptional activator Myb (Homo sapiens), sequence (P10242 whole entry, looked up): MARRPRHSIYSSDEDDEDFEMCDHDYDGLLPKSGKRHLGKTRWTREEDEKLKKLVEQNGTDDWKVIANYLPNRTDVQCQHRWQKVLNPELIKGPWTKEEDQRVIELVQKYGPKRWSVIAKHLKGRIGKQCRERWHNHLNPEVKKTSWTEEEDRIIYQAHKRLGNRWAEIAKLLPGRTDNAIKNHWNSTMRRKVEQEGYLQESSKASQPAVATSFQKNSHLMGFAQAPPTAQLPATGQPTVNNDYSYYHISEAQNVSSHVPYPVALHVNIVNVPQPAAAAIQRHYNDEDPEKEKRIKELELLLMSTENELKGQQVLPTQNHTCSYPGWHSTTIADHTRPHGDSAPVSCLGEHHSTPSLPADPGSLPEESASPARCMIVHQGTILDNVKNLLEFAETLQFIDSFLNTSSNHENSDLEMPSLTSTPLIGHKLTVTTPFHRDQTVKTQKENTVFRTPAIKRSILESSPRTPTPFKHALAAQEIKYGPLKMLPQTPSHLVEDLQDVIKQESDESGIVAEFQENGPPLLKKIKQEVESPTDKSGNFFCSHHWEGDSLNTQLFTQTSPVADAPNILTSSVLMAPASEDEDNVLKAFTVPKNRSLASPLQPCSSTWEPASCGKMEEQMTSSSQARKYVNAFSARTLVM
Method in brief: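 In this HepG2 transient-transfection format, cis-regulated reporter mRNA is quantified 24 h post-dosing by RT-PCR with capillary electrophoresis, fitted bidirectionally to DMSO baseline.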

[7] = target: Nuclear respiratory factor 1 (Homo sapiens) (UniProt Q16656); experiment: ATG_NRF1_CIS: Attagene CIS-FACTORIAL HepG2 Assay for human Nuclear Respiratory Factor 1 (NRF1) Orphan Gene (AID 2282987); details: HepG2 NRF1 cis-element reporter, Attagene multiplex; actives raise or lower the signal
Nuclear respiratory factor 1 (Homo sapiens), sequence (Q16656 whole entry, looked up): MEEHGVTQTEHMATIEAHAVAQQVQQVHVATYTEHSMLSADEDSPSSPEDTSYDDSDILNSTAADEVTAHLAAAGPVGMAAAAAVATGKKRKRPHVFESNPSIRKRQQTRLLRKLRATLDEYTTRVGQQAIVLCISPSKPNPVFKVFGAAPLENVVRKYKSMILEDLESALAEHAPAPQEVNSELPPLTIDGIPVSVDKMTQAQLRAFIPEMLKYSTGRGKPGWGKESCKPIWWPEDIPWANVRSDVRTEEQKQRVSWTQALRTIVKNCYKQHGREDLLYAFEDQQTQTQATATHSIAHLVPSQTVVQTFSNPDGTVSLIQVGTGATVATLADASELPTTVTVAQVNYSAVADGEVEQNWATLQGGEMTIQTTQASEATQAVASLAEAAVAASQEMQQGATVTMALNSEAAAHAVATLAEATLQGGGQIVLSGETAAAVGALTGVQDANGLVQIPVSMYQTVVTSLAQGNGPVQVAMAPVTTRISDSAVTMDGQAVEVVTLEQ
Method in brief: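 Using DMSO as baseline, gain- or loss-of-signal was fitted for reporter mRNA levels in HepG2 cells transiently transfected with cis-regulated reporter units. Samples were taken 24 h after dosing and read by RT-PCR with capillary electrophoresis.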

[8] = ATG_NFI_CIS: Attagene CIS-FACTORIAL HepG2 Assay for human Nuclear Factor I (NFI) (AID 2282989); details: HepG2 cis-regulatory reporter, NFI response element transcription; actives raise or lower the signal
Method in brief: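 HepG2, transient MRTU, 24 h exposure; RNA→cDNA→PCR→FAM label→HpaI→CE fluorescence. Bidirectional fit, DMSO = baseline.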

[9] = target: Myc proto-oncogene protein (Homo sapiens) (UniProt P01106); experiment: ATG_Myc_CIS: Attagene CIS-FACTORIAL HepG2 Assay for human Myelocytomatosis (Myc) Proto-Oncogene Transcription Factor (AID 2282990); details: HepG2, Attagene cis-reporter transcription factor activity; actives raise or lower the signal
Myc proto-oncogene protein (Homo sapiens), sequence (P01106 whole entry, looked up): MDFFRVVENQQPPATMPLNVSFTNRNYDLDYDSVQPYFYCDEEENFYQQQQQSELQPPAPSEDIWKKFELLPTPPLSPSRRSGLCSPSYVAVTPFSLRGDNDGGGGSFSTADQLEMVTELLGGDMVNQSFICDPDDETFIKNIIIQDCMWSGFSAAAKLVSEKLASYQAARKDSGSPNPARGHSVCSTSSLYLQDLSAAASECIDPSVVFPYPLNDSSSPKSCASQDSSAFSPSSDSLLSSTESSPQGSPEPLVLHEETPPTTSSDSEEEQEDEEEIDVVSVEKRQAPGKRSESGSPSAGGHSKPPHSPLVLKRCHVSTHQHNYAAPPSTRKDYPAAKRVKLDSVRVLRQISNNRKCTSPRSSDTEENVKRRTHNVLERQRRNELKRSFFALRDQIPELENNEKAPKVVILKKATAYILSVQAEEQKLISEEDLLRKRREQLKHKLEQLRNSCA
Method in brief: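 DMSO-normalised, bidirectionally fitted reporter mRNA signal. HepG2 cells transfected with cis reporter constructs, treated 24 h; transcripts detected by RT-PCR, 6-FAM primer extension and CE.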

[10] = ATG_NF_kB_CIS: Attagene CIS-FACTORIAL HepG2 Assay for human Nuclear Factor Kappa B (NF-kB) (AID 2282991); details: HepG2 Attagene cis-factorial NF-kB reporter mRNA; actives raise or lower the signal
Method in brief: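 Endpoint from a 52-component multiplexed HepG2 reporter panel: cis-regulated transcription units transiently transfected, 24 h dosing, reporter mRNA quantified by RT-PCR and capillary electrophoresis, scored as increase or decrease against DMSO.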

[11] = ATG_Oct_MLP_CIS: Attagene CIS-FACTORIAL HepG2 Assay for human Octamer-Binding Transcription Factor (Oct) (AID 2282993); details: HepG2 Attagene cis-factorial Oct reporter, mRNA; actives raise or lower the signal
Method in brief: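 Multiplexed cis-reporter assay in human liver HepG2 cells, 24 h incubation. Reporter RNA amplified and labelled, then resolved by capillary electrophoresis; DMSO serves as negative control and baseline.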

[12] = target: Cellular tumor antigen p53 (Homo sapiens) (UniProt P04637); experiment: ATG_p53_CIS: Attagene CIS-FACTORIAL HepG2 Assay for human p53 Transcription Factor (AID 2282994); details: HepG2 p53 cis-element reporter, Attagene mRNA; actives raise or lower the signal
Cellular tumor antigen p53 (Homo sapiens), sequence (P04637 whole entry, looked up): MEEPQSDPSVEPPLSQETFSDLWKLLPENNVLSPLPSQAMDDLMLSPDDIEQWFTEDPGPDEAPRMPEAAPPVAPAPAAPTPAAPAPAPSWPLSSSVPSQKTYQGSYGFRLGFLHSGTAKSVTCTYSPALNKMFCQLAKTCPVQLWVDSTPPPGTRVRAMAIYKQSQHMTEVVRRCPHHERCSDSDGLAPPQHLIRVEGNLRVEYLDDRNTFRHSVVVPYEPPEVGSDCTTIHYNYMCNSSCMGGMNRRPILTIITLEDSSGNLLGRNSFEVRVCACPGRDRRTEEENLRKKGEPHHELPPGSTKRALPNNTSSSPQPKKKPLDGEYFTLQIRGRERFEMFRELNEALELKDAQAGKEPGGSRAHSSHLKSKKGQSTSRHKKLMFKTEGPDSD
Method in brief: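 Multiplexed reporter mRNA assay in human HepG2 liver cells; cis-regulated units report endogenous factor activity. Values come from bidirectional curve fitting against DMSO negative control after 24 h treatment.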

[13] = target: Hepatocyte nuclear factor 4-alpha (Homo sapiens) (UniProt P41235); experiment: ATG_HNF4a_TRANS: Attagene TRANS-FACTORIAL HepG2 Assay for human Hepatocyte Nuclear Factor 4 alpha (HNF4a) (AID 2282982; active means hit-call score of the fitted dose curve at least 0.9, where 1 is the maximum); details: HepG2 HNF4a transactivation reporter, mRNA readout
Hepatocyte nuclear factor 4-alpha (Homo sapiens), sequence (P41235 whole entry, looked up, the tested form may be a part): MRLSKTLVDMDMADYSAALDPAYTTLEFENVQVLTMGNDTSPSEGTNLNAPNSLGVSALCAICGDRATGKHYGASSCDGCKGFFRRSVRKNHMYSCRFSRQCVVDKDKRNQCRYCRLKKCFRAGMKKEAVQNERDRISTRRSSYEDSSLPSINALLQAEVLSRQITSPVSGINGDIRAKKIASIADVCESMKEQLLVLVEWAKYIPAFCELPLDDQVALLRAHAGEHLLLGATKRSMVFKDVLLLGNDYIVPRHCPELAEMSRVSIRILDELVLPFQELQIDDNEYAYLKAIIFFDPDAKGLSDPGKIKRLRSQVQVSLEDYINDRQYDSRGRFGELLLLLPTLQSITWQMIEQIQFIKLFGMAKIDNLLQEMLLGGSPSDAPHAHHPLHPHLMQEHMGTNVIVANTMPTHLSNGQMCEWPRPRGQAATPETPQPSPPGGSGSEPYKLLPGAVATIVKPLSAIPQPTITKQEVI
Method in brief: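 HepG2 cells transiently transfected with multiplexed GAL4-UAS reporter units responsive to chimeric NR-GAL4 proteins; compound exposure 24 h. Reporter mRNA quantified by RT-PCR, 6-FAM labelling, HpaI digestion and capillary electrophoresis; gain of signal versus DMSO baseline.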

[14] = ATG_NRF2_ARE_CIS: Attagene CIS-FACTORIAL HepG2 Assay for human Nuclear Factor Erythroid 2 Related Factor 2 (NFR2) response to Antioxidant Response Elements (ARE) (AID 2282992); details: HepG2 Attagene ARE/NRF2 reporter, transcription factor activity; actives raise or lower the signal;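 on AC50: reporter mRNA level measured by RT-PCR and capillary electrophoresis fluorescence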
Method in brief: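 Multiplexed reporter mRNA profiling in HepG2 after a 24 h chemical exposure. Curves fitted in both directions relative to DMSO negative control.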

[15] = target: Oxysterols receptor LXR-alpha (Homo sapiens) (UniProt Q13133); experiment: ATG_LXRa_TRANS: Attagene TRANS-FACTORIAL HepG2 Assay for human Liver X Receptor alpha (LXRa) (AID 2282980; active means hit-call score of the fitted dose curve at least 0.9, where 1 is the maximum); details: HepG2 Attagene TRANS reporter, LXRa transactivation
Oxysterols receptor LXR-alpha (Homo sapiens), sequence (Q13133 whole entry, looked up, the tested form may be a part): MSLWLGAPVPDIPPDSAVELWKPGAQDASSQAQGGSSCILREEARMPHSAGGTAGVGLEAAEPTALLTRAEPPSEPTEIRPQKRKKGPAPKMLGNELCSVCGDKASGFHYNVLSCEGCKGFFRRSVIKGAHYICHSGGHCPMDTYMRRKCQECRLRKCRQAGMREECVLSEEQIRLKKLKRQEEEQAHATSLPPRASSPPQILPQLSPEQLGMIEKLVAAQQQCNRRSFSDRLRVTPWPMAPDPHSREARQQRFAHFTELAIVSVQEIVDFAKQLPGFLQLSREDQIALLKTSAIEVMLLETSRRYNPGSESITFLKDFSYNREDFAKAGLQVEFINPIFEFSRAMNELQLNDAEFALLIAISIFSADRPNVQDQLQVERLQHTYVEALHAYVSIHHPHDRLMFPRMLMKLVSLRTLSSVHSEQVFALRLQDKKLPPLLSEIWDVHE
Method in brief: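 HepG2 cells transiently transfected with GAL4-UAS reporter units for chimeric NR-Gal4 proteins, exposed to chemicals for 24 h. Reporter mRNA quantified by RT-PCR and capillary electrophoresis; gain of signal fitted relative to DMSO.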

[16] = target: Bile acid receptor (Homo sapiens) (UniProt Q96RI1); experiment: ATG_FXR_TRANS: Attagene TRANS-FACTORIAL HepG2 Assay for Farnesoid X Receptor (FXR) (AID 2282979; active means hit-call score of the fitted dose curve at least 0.9, where 1 is the maximum;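 further: hits raise reporter mRNA above DMSO so AC50 marks FXR activation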); details: HepG2 Attagene TRANS FXR-GAL4 reporter transcription
Method in brief: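 HepG2 cells were transiently transfected with GAL4-UAS reporters driven by chimeric NR-Gal4 proteins and dosed for 24 h. Reporter mRNA was quantified by RT-PCR, fluorescent labelling, HpaI digestion and capillary electrophoresis, with gain of signal scored versus DMSO.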

[17] = BSK_3C_TissueFactor: BioMAP Diversity Plus: 3C Assay for Tissue Factor Biomarker Activity (AID 2282997); details: BioMAP 3C HUVEC, tissue factor biomarker readout; actives raise or lower the signal
Method in brief: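 HUVEC were treated 24 h, then surface tissue factor measured by ELISA and fitted bidirectionally against DMSO. Parallel SRB total-protein staining assessed overt cytotoxicity at the same time point.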

[18] = BSK_3C_uPAR: BioMAP Diversity Plus: 3C Assay for Urokinase-type plasminogen activator receptor (uPAR) Biomarker Activity (AID 2282998); details: BioMAP 3C HUVEC, uPAR biomarker ELISA; actives raise or lower the signal
Method in brief: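 Dose primary human umbilical vein endothelial cells, incubate 24 h, measure cell-surface uPAR by ELISA, then fit the signal in both directions against the DMSO negative control.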

[19] = BSK_3C_VCAM1: BioMAP Diversity Plus: 3C Assay for Vascular cell adhesion molecule 1 (VCAM1) Biomarker Activity (AID 2282999); details: BioMAP 3C HUVEC, VCAM1 ELISA, cytokine-stimulated; actives raise or lower the signal
Method in brief: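 Human umbilical vein endothelial cells were dosed with compound for 24 h, after which cell-surface VCAM-1 was quantified by ELISA. Bidirectional curve fitting used DMSO as negative control and activity baseline.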

[20] = BSK_4H_Eotaxin3: BioMAP Diversity Plus: 4H Assay for Eotaxin 3 Biomarker Activity (AID 2283000); details: primary human endothelial cells (HUVEC); actives raise or lower the signal
Method in brief: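 Eotaxin-3 (CCL26) levels were measured by ELISA in HUVEC primary cultures 24 h post-dosing. Gain or loss of signal was fitted in both directions, with DMSO serving as baseline and negative control.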

Measured: AC50

C=C(C)[C@@H]1CCC2=CCC[C@@H](C)[C@]2(C)C1
inactive: [1] | [2] | [3] | [4] | [5] | [6] | [7] | [8] | [9] | [10] | [11] | [12]

CCc1nccnc1C
inactive: [1] | [2] | [13] | [3] | [4] | [5] | [6] | [7] | [10] | [14] | [11] | [12]

CCOC(=O)CC(C(C)=O)C(C)=O
inactive: [1] | [15] | [13] | [6] | [7] | [8] | [9] | [10] | [14] | [11] | [12]

CC(C)C1=CC2=CC[C@@H]3[C@](C)(CCC[C@@]3(C)C(=O)O)[C@H]2CC1
inactive: [1] | [13] | [3] | [7] | [8] | [9] | [11]
active: [15] 26.8 µM | [5] 111 µM | [10] 157 µM

Cc1ccc(C(C)c2ccc(C)c(C)c2)cc1C
inactive: [1] | [5] | [7] | [8] | [9]
active: [14] 37.5 µM | [11] 147 µM | [12] 41.9 µM

O=[N+]([O-])c1ccc(CO)cc1
inactive: [1] | [3] | [4] | [5] | [6] | [7] | [8] | [9] | [10] | [14] | [11] | [12]

COC(=O)c1cc(Cl)ccc1[N+](=O)[O-]
inactive: [1] | [3] | [4] | [6] | [7] | [9] | [10] | [11]
active: [14] 48 µM

CC(=O)OCC(C)OC(C)=O (stereo not given)
inactive: [16] | [15] | [2] | [13] | [4] | [6] | [7] | [8] | [9] | [14] | [11] | [12]

C=C1C2CCC(C2)C1(C)C (stereo not given)
inactive: [1] | [5] | [6] | [7] | [8] | [9] | [10] | [14] | [11] | [12]

COCc1c(C(C)C)nc(C(C)C)c(/C=C/[C@@H](O)C[C@@H](O)CC(=O)O)c1-c1ccc(F)cc1
inactive: [1] | [3] | [5] | [6] | [7] | [8] | [9] | [10] | [14] | [12] | [19]
active: [17] 5.66 µM | [18] 0.0342 µM | [20] 0.0266 µM

OC1CCCCCCCCCCC1
inactive: [1] | [3] | [6] | [7] | [8] | [9] | [10] | [14] | [11] | [12]
